Measurements as given in PubChem BioAssay (Tox21).
Inconclusive results are not listed. Activity calls are given as the source filed them. Unless noted, calls follow the shape of the dose curve; as a rule, active = well fitted curve in the direction sought with a large enough effect in the repeat runs; inconclusive = weak or mixed curves; inactive = no such curve, though single readings can be large; an effect the other way counts as inactive or inconclusive.

Legend:
[1] = qHTS assay for small molecules that induce genotoxicity in human embryonic kidney cells expressing luciferase-tagged ATAD5 (AID 651632); also: nearly all actives have a fitted effect of over 15% in size
Summary of the method: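 DMSO vehicle served as the control. HEK293T reporter cells, 16 hr at 37C, then 30 min Amplite at room temperature; ATAD5 induction is measured as luciferase activity.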

[2] = qHTS assay for small molecule agonists of the p53 signaling pathway - cell viability (AID 651633; calls by dose curve;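 also: p53RE-bla HCT reporter cells with a stable beta-lactamase p53 reporter; series mostly up to about 83 µM; nearly all actives have a fitted effect of over 30% in size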)
Summary of the method: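 p53RE-bla cells were treated with compound for 16 hours at 37 C. Cytotoxicity was then measured as CellTiter-Glo luminescence after 30 min at room temperature.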

[3] = qHTS assay for small molecules that induce genotoxicity in human embryonic kidney cells expressing luciferase-tagged ATAD5 - cell viability (AID 651634; calls by dose curve; also: nearly all actives have a fitted effect of over 25% in size)
Summary of the method: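 Here HEK293T cells with the ATAD5 luciferase reporter are incubated with test compounds for 15.5 hr, and cytotoxicity is then gauged by measuring protease activity in live cells using fluorescence.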

[4] = qHTS assay for small molecule disruptors of the mitochondrial membrane potential - cell viability (AID 720634; calls by dose curve;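 also: human HepG2 liver cancer cells; series mostly up to about 83 µM; nearly all actives have a fitted effect of over 20% in size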)
Summary of the method: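 Viability of HepG2 cells is scored from ATP content by luminescence; cells are exposed to compound for 1 hr at 37 C and 5% CO2, then dosed with m-MPI dye before the CellTiter-Glo reagent.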

[5] = qHTS assay to test for compound auto fluorescence at 590 nm (red) in HepG2 cells (AID 720674)
Summary of the method: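 HepG2 cells, 2,000 per well in MEM with 10% FBS, attached overnight at 37 C, then got 23 nL compound or DMSO. After 1 hr at 37 C, 5% CO2, red fluorescence was read at 540/590 nm against Rose Bengal sodium as reference.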

[6] = qHTS assay to test for compound auto fluorescence at 535 nm (green) in HepG2 cells (AID 720675)
[7] = qHTS assay to test for compound auto fluorescence at 460 nm (blue) in HEK293 cells (AID 720678)
Summary of the method: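 HEK293 cells (2,000 per well, medium with 10% dialyzed FBS) attached for 4-5 hr at 37C, then received compound and stood overnight at 37C, 5% CO2. Blue fluorescence was read at Ex/Em 405/460 nm and expressed relative to triamterene.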

[8] = qHTS assay to test for compound auto fluorescence at 590 nm (red) in HEK293 cells (AID 720679)
Summary of the method: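 HEK293 cells (2,000/well, medium with 10% dialyzed FBS) attached for 4-5 hr at 37C, received 23 nL compound and were incubated overnight at 37C, 5% CO2. Red fluorescence was then read at 540/590nm Ex/Em, referenced to Rose Bengal sodium.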

[9] = qHTS assay to test for compound auto fluorescence at 535 nm (green) in HEK293 cells (AID 720680)
[10] = qHTS assay to test for compound auto fluorescence at 460 nm (blue) in HEK293 cell free culture (AID 720681)
Summary of the method: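 Compounds were added to cell-free DMEM with 10% FBS and fluorescence read directly. The blue channel used 405 nm excitation and 460 nm emission, with triamterene as the reference fluorophore.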

[11] = qHTS assay to test for compound auto fluorescence at 535 nm (green) in HEK293 cell free culture (AID 720682)
Summary of the method: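 Using fluorescein as calibrant, autofluorescence was quantified at 485/535 nm in cell-free DMEM containing 10% FBS after pintool addition of compound or vehicle.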

[12] = qHTS assay to test for compound auto fluorescence at 590 nm (red) in HEK293 cell free culture (AID 720683)
Summary of the method: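 Cell-free wells of DMEM with 10% FBS received compound, and intrinsic fluorescence was read at excitation/emission 540/590 nm. Values expressed as equivalence to Rose Bengal sodium.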

[13] = qHTS assay to test for compound auto fluorescence at 590 nm (red) in HepG2 cell free culture (AID 720684)
Summary of the method: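 Rose Bengal sodium served as the reference for red signal. Test compounds were dispensed into serum-containing MEM (10% FBS) without cells, and plates were read at 540/590 nm.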

[14] = qHTS assay to test for compound auto fluorescence at 460 nm (blue) in HepG2 cell free culture (AID 720685)
Summary of the method: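 Cell-free plates of MEM plus 10% FBS received 23 nL compound or DMSO vehicle; blue-channel (405/460 nm) intensity scored against triamterene as reference fluorophore.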

[15] = qHTS assay to test for compound auto fluorescence at 535 nm (green) in HepG2 cell free culture (AID 720686)
[16] = qHTS assay to test for compound auto fluorescence at 460 nm (blue) in HepG2 cells (AID 720687)
Summary of the method: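 HepG2 cells in MEM with 10% FBS, attached overnight at 37 C, were exposed to compound or DMSO for 1 hr at 37 C, 5% CO2. Blue fluorescence was read at 405/460 nm, with triamterene as reference fluorophore.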

[17] = target: Glucocorticoid receptor (Homo sapiens) (UniProt P04150); assay: qHTS assay to identify small molecule agonists of the glucocorticoid receptor (GR) signaling pathway (AID 720691; active = well fitted activation curve with a large enough effect in the signal ratio in the repeat runs, not every such curve was filed as active; the % refers to the signal ratio)
Glucocorticoid receptor (Homo sapiens), sequence (P04150 whole entry, looked up): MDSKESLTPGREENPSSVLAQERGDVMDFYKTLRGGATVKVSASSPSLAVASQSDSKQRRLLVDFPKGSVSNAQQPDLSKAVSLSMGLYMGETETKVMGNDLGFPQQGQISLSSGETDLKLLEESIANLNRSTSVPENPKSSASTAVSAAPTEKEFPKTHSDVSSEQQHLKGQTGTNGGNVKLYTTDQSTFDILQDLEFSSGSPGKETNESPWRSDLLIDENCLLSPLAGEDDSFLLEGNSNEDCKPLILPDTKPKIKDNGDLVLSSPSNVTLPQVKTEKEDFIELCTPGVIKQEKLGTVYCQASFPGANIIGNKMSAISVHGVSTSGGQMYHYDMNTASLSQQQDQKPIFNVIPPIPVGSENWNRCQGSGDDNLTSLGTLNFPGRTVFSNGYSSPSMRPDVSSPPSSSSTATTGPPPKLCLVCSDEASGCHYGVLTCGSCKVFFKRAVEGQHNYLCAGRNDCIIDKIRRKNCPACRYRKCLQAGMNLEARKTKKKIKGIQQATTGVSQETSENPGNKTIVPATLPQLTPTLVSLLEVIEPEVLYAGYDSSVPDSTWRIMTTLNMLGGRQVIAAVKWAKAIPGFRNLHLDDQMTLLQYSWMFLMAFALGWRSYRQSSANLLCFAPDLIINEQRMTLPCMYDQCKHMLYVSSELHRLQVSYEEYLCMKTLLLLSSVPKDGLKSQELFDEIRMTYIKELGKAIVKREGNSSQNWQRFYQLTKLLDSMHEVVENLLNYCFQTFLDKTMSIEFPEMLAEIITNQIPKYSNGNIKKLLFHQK
Summary of the method: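 Compounds in DMSO, alongside positive controls, were added to GR-bla HeLa reporter cells and incubated 18 h at 37 C; GRE-driven beta-lactamase was detected by fluorescence after 2 h with FRET substrate at room temperature.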

[18] = target: Glucocorticoid receptor (Homo sapiens) (UniProt P04150); assay: qHTS assay to identify small molecule antagonists of the glucocorticoid receptor (GR) signaling pathway (AID 720692; active = well fitted inhibition curve with a large enough effect in the signal ratio in the repeat runs, not every such curve was filed as active; the % refers to the signal ratio)
Summary of the method: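 In a 1536-well cell format, compounds were added 4 h after seeding GR-bla HeLa cells, together with dexamethasone at 5 nM final; reporter activity was measured by FRET-substrate fluorescence following 18 h at 37 C.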
% is scaled to controls: 0 for no effect and ±100 for the full control effect.

CC(C)COC(=O)c1ccccc1O
inactive: Potency [1] | Potency [2] | Potency [3] | Potency [4] | outcome [5] | outcome [6] | Potency [7] | outcome [8] | outcome [9] | Potency [10] | outcome [11] | outcome [12] | outcome [13] | Potency [14] | outcome [15] | Potency [16] | Potency [17] | Potency [18]

O=[N+]([O-])c1ccc(CCO)cc1
inactive: Potency [1] | Potency [2] | Potency [3] | Potency [4] | outcome [5] | outcome [6] | Potency [7] | outcome [8] | outcome [9] | Potency [10] | outcome [11] | outcome [12] | outcome [13] | Potency [14] | outcome [15] | Potency [16] | Potency [17] | Potency [18]

CCCCc1ccc2cccc(S(=O)(=O)O)c2c1
inactive: Potency [1] | Potency [2] | Potency [3] | Potency [4] | outcome [5] | outcome [6] | Potency [7] | outcome [8] | outcome [9] | Potency [10] | outcome [11] | outcome [12] | outcome [13] | Potency [14] | outcome [15] | Potency [16] | Potency [17]

OC[C@H]1O[C@@H]2O[C@H]3[C@H](O)[C@@H](O)[C@@H](O[C@H]4[C@H](O)[C@@H](O)[C@@H](O[C@H]5[C@H](O)[C@@H](O)[C@@H](O[C@H]6[C@H](O)[C@@H](O)[C@@H](O[C@H]7[C@H](O)[C@@H](O)[C@@H](O[C@H]8[C@H](O)[C@@H](O)[C@@H](O[C@H]9[C@H](O)[C@@H](O)[C@@H](O[C@H]1[C@H](O)[C@H]2O)O[C@@H]9CO)O[C@@H]8CO)O[C@@H]7CO)O[C@@H]6CO)O[C@@H]5CO)O[C@@H]4CO)O[C@@H]3CO
inactive: Potency [1] | Potency [2] | Potency [3] | Potency [4] | outcome [5] | outcome [6] | Potency [7] | outcome [8] | outcome [9] | Potency [10] | outcome [11] | outcome [12] | outcome [13] | Potency [14] | outcome [15] | Potency [16] | Potency [17] | Potency [18]

C#CC(O)C(CC)CCCC (stereo unspecified)
inactive: Potency [1] | Potency [2] | Potency [3] | Potency [4] | outcome [5] | outcome [6] | Potency [7] | outcome [8] | outcome [9] | Potency [10] | outcome [11] | outcome [12] | outcome [13] | Potency [14] | outcome [15] | Potency [16] | Potency [17]

NS(=O)(=O)c1cc(C2(O)NC(=O)c3ccccc32)ccc1Cl (stereo unspecified)
inactive: Potency [1] | Potency [2] | Potency [3] | Potency [4] | fluorescence, relative to Rose Bengal [5] -0.645% [at 18.6 µM] | fluorescence, % of fluorescein control [6] 7.3e-05% [at 18.6 µM] | fluorescence, % of triamterene [7] -0.0194% [at 18.6 µM] | fluorescence, % of fluorescent control [8] 0.0283% [at 18.6 µM] | fluorescence, % of fluorescein [9] 0.0145% [at 18.6 µM] | fluorescence, % of fluorescent control [10] -0.0547% [at 18.6 µM] | activity change [11] 0.0635% [at 18.6 µM] | fluorescence, % of fluorescent control [12] 0.411% [at 18.6 µM] | fluorescence, % of Rose Bengal [13] 0.348% [at 18.6 µM] | fluorescence, % of fluorescent control [14] 0.0381% [at 18.6 µM] | fluorescence, % of fluorescein control [15] 0.0502% [at 18.6 µM] | fluorescence, % of fluorescent control [16] -0.125% [at 18.6 µM] | Potency [17] | Potency [18]

CCCCCCCCC=O
inactive: Potency [1] | Potency [2] | Potency [3] | Potency [4] | outcome [5] | outcome [6] | Potency [7] | outcome [8] | outcome [9] | Potency [10] | outcome [11] | outcome [12] | outcome [13] | Potency [14] | outcome [15] | Potency [16] | Potency [17] | Potency [18]

CC(C)(C)C(=O)/C=C/c1ccc(Cl)cc1
inactive: Potency [1] | Potency [2] | Potency [3] | Potency [4] | outcome [5] | outcome [6] | Potency [7] | outcome [8] | outcome [9] | Potency [10] | outcome [11] | outcome [12] | outcome [13] | Potency [14] | outcome [15] | Potency [16] | Potency [17] | Potency [18]

CCCOc1ccccc1-c1nc2n[nH]nc2c(=O)[nH]1
inactive: Potency [1] | Potency [2] | Potency [3] | Potency [4] | outcome [5] | outcome [6] | Potency [7] | outcome [8] | outcome [9] | Potency [10] | outcome [11] | outcome [12] | outcome [13] | Potency [14] | outcome [15] | Potency [16] | Potency [17] | Potency [18]

CC(C)CCOC(=O)CC(C)C
inactive: Potency [1] | Potency [2] | Potency [3] | Potency [4] | outcome [5] | outcome [6] | Potency [7] | outcome [8] | outcome [9] | Potency [10] | outcome [11] | outcome [12] | outcome [13] | Potency [14] | outcome [15] | Potency [16] | Potency [17]

CCCCCCCCN(C)CCCCCCCC
inactive: Potency [1] | Potency [2] | Potency [3] | Potency [4] | outcome [5] | outcome [6] | Potency [7] | outcome [8] | outcome [9] | Potency [10] | outcome [11] | outcome [12] | outcome [13] | Potency [14] | outcome [15] | Potency [16] | Potency [17] | Potency [18]

NCCN1CCNC1=O
inactive: Potency [1] | Potency [2] | Potency [3] | Potency [4] | outcome [5] | outcome [6] | Potency [7] | outcome [8] | outcome [9] | Potency [10] | outcome [11] | outcome [12] | outcome [13] | Potency [14] | outcome [15] | Potency [16] | Potency [17] | Potency [18]

CC(CCO)CCCC(C)(C)O (stereo unspecified)
inactive: Potency [1] | Potency [2] | Potency [3] | Potency [4] | outcome [5] | outcome [6] | Potency [7] | outcome [8] | outcome [9] | Potency [10] | outcome [11] | outcome [12] | outcome [13] | Potency [14] | outcome [15] | Potency [16] | Potency [17] | Potency [18]
